# Screens from PubChem BioAssay.
# An excerpt weighted towards active compounds, which were near 2.5% of everything screened.
# Cruzain inh Det: cruzain (T. cruzi) inhibition with detergent; P25779; purified cruzain, Z-FR-AMC fluorescence, 0.01% Triton; Potency, µM, for inactives: max response, negative = inhibition, actives largely listed as inhibitors; actives 0.43% (n = 200,000); AID 1478;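 also: plate controls were neutral wells for no effect and buffer without enzyme for full effect; nearly all actives have a fitted effect of over 40% in size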
# Target sequence (P25779 123-467 limits assumed): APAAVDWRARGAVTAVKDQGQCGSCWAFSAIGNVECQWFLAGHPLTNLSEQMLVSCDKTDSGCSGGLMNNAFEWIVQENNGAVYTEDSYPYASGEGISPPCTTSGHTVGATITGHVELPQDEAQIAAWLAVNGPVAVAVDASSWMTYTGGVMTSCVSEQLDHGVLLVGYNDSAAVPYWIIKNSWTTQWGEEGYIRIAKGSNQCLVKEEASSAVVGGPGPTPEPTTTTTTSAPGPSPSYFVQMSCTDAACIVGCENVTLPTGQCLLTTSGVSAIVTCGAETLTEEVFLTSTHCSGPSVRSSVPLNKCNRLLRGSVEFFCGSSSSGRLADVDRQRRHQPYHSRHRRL
#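 Compounds were screened in titration against cruzain (1.5 nM) with 0.01% Triton X-100 to counter colloidal aggregation. Activity was the AMC fluorescence increase over 60 s after adding 2 uM Z-FR-AMC at pH 5.5.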
# Cruzain noTriton: cruzain (T. cruzi) inhibition without detergent; P25779; purified cruzain, Z-FR-AMC fluorescence, no detergent; Potency, µM, for the others: max response, negative = inhibition, actives largely listed as inhibitors; actives 2.3% (n = 200,000);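 also: plate controls were enzyme without inhibitor for no effect and buffer without enzyme for full effect; nearly all actives have a fitted effect of over 40% in size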
#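 Purified cruzain at 1.5 nM, pre-incubated 15 min with compound at room temperature in 100 mM sodium acetate pH 5.5, 5 mM DTT, 0.00005% Triton X-100. Reaction started with 2 uM Z-FR-AMC; AMC fluorescence increase over 60 s gives rate.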
# Numbers without * were called inactive; ? = inconclusive. Calls follow the shape of the dose curve; as a rule, active = well fitted curve in the direction sought with a large enough effect; inconclusive = small, poorly fitted or top-dose-only effect, or another doubt; inactive = no such curve, though single readings can be large; an effect the other way counts as inactive or inconclusive. Potency is read from the fitted curve at half-maximal effect.
SMILES,Cruzain inh Det,Cruzain noTriton
COc1ccc(NC(=O)c2ccc3c(c2)c(C)c(C)n3Cc2ccc(F)cc2)c(OC)c1,-1%,?
O=[N+]([O-])c1ccc(N/N=C/c2c[nH]c3ccccc23)c(S(=O)(=O)Nc2ccc(Cl)cc2)c1,0%,?
CN1[C@@H]2CC[C@H]1CC(OC(=O)[C@@H](CO)c1ccccc1)C2 (stereo partly specified),-1%,2%
CCCN1C(=O)/C(=C\C=C2/C=CN(CC)c3ccccc32)SC1=S,-6%,-8%
COc1cc([N+](=O)[O-])ccc1NC(=O)N1CCC2(CC1)Nc1cc(F)ccc1-n1cccc12,-3%,25µM*
CC(C)(C)c1ccc(C(=O)Nc2ccc(NC(=O)c3ccc(Cl)c(Cl)c3)cc2)cc1,0%,-5%
Cc1c(Cc2ccc3c(c2)OCO3)sc(NC(=O)c2ccccc2)c1C(N)=O,-3%,25µM*
CSc1cccc(NC(=O)N2CCN(S(=O)(=O)c3ccc4c(ccn4C)c3)CC2)c1,-3%,?
O=[N+]([O-])c1cc(S(=O)(=O)N2CCCC2)ccc1N/N=C/c1cccnc1,-2%,7%
CCOc1ccc(-c2nnc(SCC(=O)Nc3cc(C)ccc3OC)o2)cc1,32µM*,?
COc1cccc(N2C(=O)CSC23C(=O)N(CC(=O)Nc2cc(C)ccc2C)c2ccccc23)c1 (stereo unspecified),-4%,14%
CC(NC(=O)Cn1c(=O)oc2cc(S(=O)(=O)N3CCCC3)ccc21)c1ccccc1 (stereo unspecified),1%,?
COc1ccc(NC(=O)Nc2nnc(SCC(=O)Nc3cccc(C)c3C)s2)cc1,-1%,-10%
N#C/C(=C/c1ccc(-c2ccccc2)o1)c1nc(-c2cccs2)cs1,-10%,7.9µM*
CCN(C(=O)c1cc2c(=O)n(CC)c3ccccc3c2s1)c1cccc(C(F)(F)F)c1,1%,3%
C/C1=C2N=C(/C=C3N=C(/C(C)=C4\[N-]C(C)(C5N=C1C(C)(CCC(=O)NCC(C)OP(=O)([O-])O[C@H]1C(O)C(n6cnc7cc(C)c(C)cc76)O[C@@H]1CO)C5CC(N)=O)C(C)(CC(N)=O)C4CCC(N)=O)C(C)(CC(N)=O)C\3CCC(N)=O)C(C)(C)C/2CCC(N)=O.[CH2-]C1OC(n2cnc3c(N)ncnc32)C(O)C1O.[Co] (stereo partly specified),10µM*,13µM*
C=CCOC(=O)/C(=C/c1ccco1)NC(=O)/C=C/c1ccccc1,28µM*,-28%
Cc1ccc(N2CC(NC(=O)c3cccs3)CC2=O)cc1C (stereo unspecified),0%,5%
Cc1ccc(-n2nnnc2C(Cl)c2nnnn2-c2ccc(C)cc2)cc1,-1%,5%
Cc1ccc(SCc2nnc(NC(=O)c3ccccc3)s2)cc1,7%,10µM*
O=[N+]([O-])c1cc(/C=N/N2CCN(C3c4ccccc4-c4ccccc43)CC2)ccc1Cl,4%,13µM*
CC(C)c1ccc(NC(=O)c2ccc(F)c(S(=O)(=O)N3CCCC3)c2)cc1,1%,4%
COC(=O)c1c(NC(=O)C2CC2)sc2c1CCCC2,-6%,-7%
C/C(=N\NC(=O)CNC(=O)C(c1ccccc1)c1ccccc1)c1ccccc1,5%,13µM*
CCc1ccc(NC(=O)C(C)OC(=O)c2cccc(S(=O)(=O)N3CCc4ccccc4C3)c2)cc1 (stereo unspecified),-2%,16µM*
SMILES,Cruzain inh Det,Cruzain noTriton
NC(=O)c1c(N)sc2c1CCCCC2,-21%,25µM*
COc1cc2c(cc1NC(=O)C(C)Sc1nc3ccccc3n1C)oc1ccccc12 (stereo unspecified),1%,25µM*
CCOC(=O)c1c(NC(=O)CN2C(=O)c3ccccc3C2=O)sc(Cc2ccc3c(c2)OCO3)c1C,-1%,10µM*
O=C1C2C=CC=CC2=NC(=S)N1CCN1CCC(=C(c2ccc(F)cc2)c2ccc(F)cc2)CC1 (stereo unspecified),-10%,13µM*
Cc1nn(C(C)C(=O)NCc2ccc(OC(C)C)cc2)c(=O)c2c1sc1ccccc12 (stereo unspecified),?,28%
COc1ccc2nc(-c3cccc(N)c3)[nH]c2c1,-15%,-20%
CC(CNC(=O)C1CCN(C(=O)c2cc3sccc3n2C)CC1)c1ccccc1 (stereo unspecified),-3%,?
COc1cccc(C(=O)NCC(=O)N/N=C/c2ccc(OC(=O)c3cccs3)c(OC)c2)c1,-4%,9%
C=CCn1c(SCC(=O)Nc2ccccc2)nc2scc(-c3cccs3)c2c1=O,-6%,25µM*
C=CCNc1nc(-c2sc(NC(=O)CC)nc2C)cs1,-10%,?
COc1cc(OC)c(NC(=O)CSC2=Nc3ccccc3N=C(c3ccc(F)cc3)C2)cc1Cl,-1%,-20%
CCOC(=O)c1c(NC(=O)c2cnn3c2NC(c2cccc(OC)c2)CC3C(F)(F)F)sc2c1CCCC2 (stereo unspecified),-1%,3.2µM*
COc1cccc([C@@H]2Oc3ccc(OC)cc3C[C@H]2OC(=O)NS(=O)(=O)c2ccc(F)cc2)c1,-1%,-3%
Oc1ccc(Br)cc1-c1cc(-c2ccc(Cl)cc2)n[nH]1,8%,32µM*
Cc1cccn2c(=O)cc(COc3cccc(NC(=O)COc4ccccc4)c3)nc12,2%,-13%
Cc1ccc(NC(=O)CN2C(=O)CCc3cc(S(=O)(=O)N4CCCCC4)ccc32)cc1N(C)C,-3%,16%
CCC1CN(C(=O)N2CCC(C(=O)NCc3cccc(F)c3)CC2)c2cc(C)ccc2O1 (stereo unspecified),-6%,?
CCOC(=O)c1ccc(N2C(=O)c3n[nH]c(-c4cccs4)c3C2c2ccc(C)cc2)cc1 (stereo unspecified),-2%,-8%
COc1ccc(Nc2nnc(SC(C(=O)Nc3ccc(OC)c(Cl)c3)c3ccccc3)s2)cc1 (stereo unspecified),-1%,6.3µM*
Cc1ccc([N+](=O)[O-])cc1S(=O)(=O)N(C(=O)c1ccncc1)c1ccc2oc3c(c2c1)CCCC3,-2%,13µM*
CCc1c(C)sc(NC(=O)CSc2nc3c(c(C(F)(F)F)n2)CCc2ccccc2-3)c1C#N,-4%,4µM*
NC1=NC([S][Hg][c]2ccc(N)cc2)c2ncn([C@@H]3O[C@H](CO)[C@@H](O)[C@@H]3O)c2N1 (stereo partly specified),9%,22%
O=S(=O)(O)n1ccnc1 (tested in a mixture with another compound),1%,2%
COC(=O)N1C(C)=Cc2ccccc2C1CC(C)=O (stereo unspecified),-2%,-6%
CCc1ccc(-n2c(=O)c3c4c(sc3n(CC(=O)c3ccc(F)cc3)c2=O)CCC4)cc1,-2%,-11%
SMILES,Cruzain inh Det,Cruzain noTriton
Cc1c(C(=O)NCc2ccc(N(C)C)cc2)oc2c1-c1nn(Cc3cccc(Cl)c3)cc1CC2,-9%,-8%
COc1ccccc1-c1nc(C#N)c(N2CCC(Cc3ccccc3)CC2)o1,35µM*,?
O=C(Cc1coc2ccc3ccccc3c12)N1CCc2ccccc21,3%,13µM*
CCc1ccc(OCC(=O)NCCN(C)C)c(Br)c1,-1%,-3%
Cc1cc(C(=O)OCC(=O)NC(C)(C)C)c2ccccc2n1,2%,-1%
CCn1c(C)c(C)c2cc(C(=O)Nc3cccc(Cl)c3)ccc21,-6%,?
Cc1[nH]c2ccccc2c1/C=N/Nc1ccc([N+](=O)[O-])cc1,-1%,25µM*
CCOc1ccc(CCNC(=O)c2ccc(-c3nc(COc4ccc(C)cc4)c(C)o3)cc2)cc1,1%,-1%
O=C1OCCN1C(=O)[C@H]1[C@H](c2ccc(Cl)cc2)C(c2ccc(F)cc2)=NN1c1ccccc1,3%,?
C=CCn1c(=O)c2ccc(C(=O)NCc3ccccc3)cc2n(Cc2ccccc2Cl)c1=O,2%,25µM*
O=C(O)CSc1ccc([N+](=O)[O-])cc1[N+](=O)[O-],-1%,2%
Oc1c(Br)cc(Br)cc1CN1CCN(Cc2ccccc2)CC1,-2%,2%
Cc1ccc2c(CN3CCN(C(=O)c4ccc(Br)cc4)CC3)cc(=O)oc2c1,-6%,-8%
CCOC(=O)c1c(C)c(-c2ccccc2)n(CC(=O)NC2CCCCCC2)c1C,-1%,15%
